Experimental data from paper PMC3218832.

The sequences below were run against T1, p52p52 homodimer (Homo sapiens, UniProt Q00653 4-332) (assay: protein binding microarray; high values mean tight binding). Conditions: dsDNA, one strand shown.
T1 sequence: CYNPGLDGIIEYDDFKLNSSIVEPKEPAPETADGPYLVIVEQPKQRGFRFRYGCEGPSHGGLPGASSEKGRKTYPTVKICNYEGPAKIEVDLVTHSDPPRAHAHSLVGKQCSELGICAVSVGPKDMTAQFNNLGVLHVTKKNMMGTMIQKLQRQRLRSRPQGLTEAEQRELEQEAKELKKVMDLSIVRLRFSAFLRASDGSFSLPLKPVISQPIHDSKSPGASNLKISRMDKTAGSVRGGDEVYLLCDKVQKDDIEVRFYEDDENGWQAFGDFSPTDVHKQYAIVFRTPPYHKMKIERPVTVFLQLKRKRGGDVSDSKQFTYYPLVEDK
Work on AAAGAAGTCCT yielded a binding signal of -0.456 z-score. Work on GAGTTCTCCCC yielded a binding signal of 0.732 z-score. CGGATTGCCCC was tested, and the binding signal was 0.518 z-score. Work on CAAGGAGCCCC yielded a binding signal of -0.0311 z-score. For GAAGACACCCC, the binding signal was -0.303 z-score. GGGTGTGTCCC gave a binding signal of 1.38 z-score. Sequence CGGGGCATCCT has a binding signal of 0.516 z-score. Work on AGAAGTCTCCT yielded a binding signal of -0.738 z-score. AGGTACATCCT showed a binding signal of 0.047 z-score. Work on GAATTGTCCCC yielded a binding signal of 1.34 z-score. CAAAACACCCC was tested, and the binding signal was 0.313 z-score. In the case of AAGGTATTCCT, the binding signal is reported as -0.0124 z-score. For AAATGCCCCCC, the binding signal was 0.957 z-score. For CAAAGGCTCCT, the binding signal was -0.784 z-score. In the case of AAAGTTACCCT, the binding signal is reported as 0.376 z-score. For CAATGACTCCT, the binding signal was -0.692 z-score. Sequence CAGAAGGCCCC has a binding signal of -0.259 z-score. CAGAGATTCCT gave a binding signal of -0.492 z-score. Work on AAAGTGCCCCC yielded a binding signal of 0.518 z-score. For AAGGGGCTCCT, the binding signal was 0.959 z-score. GGGATAGTCCC was tested, and the binding signal was 2.94 z-score. CGGGTATCCCC was tested, and the binding signal was 2.48 z-score. Work on AAGGTCCCCCC yielded a binding signal of 0.844 z-score. CGATGTGTCCC was tested, and the binding signal was 0.228 z-score. Sequence AGAGGCGTCCC has a binding signal of 0.07 z-score. Work on GAAGAGCCCCT yielded a binding signal of 0.626 z-score. AGGGTGGTCCC showed a binding signal of 0.435 z-score. For CGAAGCTTCCC, the binding signal was -0.466 z-score. GAGAATGTCCT was tested, and the binding signal was -0.437 z-score. AGGAATGCCCT was tested, and the binding signal was -0.376 z-score. In the case of GGAGATATCCT, the binding signal is reported as -0.703 z-score. With GAAGGTGCCCT the binding signal was -0.486 z-score. CGGTTCATCCT was tested, and the binding signal was -0.513 z-score. AGAGGTCTCCC showed a binding signal of -0.27 z-score. Work on AGATGTTCCCT yielded a binding signal of 0.229 z-score. AGAGATGCCCT gave a binding signal of -0.655 z-score. AAGATTCTCCT showed a binding signal of -0.669 z-score. With CGGGATGCCCC the binding signal was 2.24 z-score. GAATAGGTCCT showed a binding signal of -0.387 z-score.

What follows are sequences tested against RELA (p65) subunit of heterodimer;p50 subunit (Homo sapiens;Homo sapiens, UniProt Q04206;P19838 1-307;7-356) in the same assay as above. Conditions: dsDNA, one strand shown.
Chain of RELA (p65) subunit of heterodimer;p50 subunit (Q04206 1-307, chain 1 of 2): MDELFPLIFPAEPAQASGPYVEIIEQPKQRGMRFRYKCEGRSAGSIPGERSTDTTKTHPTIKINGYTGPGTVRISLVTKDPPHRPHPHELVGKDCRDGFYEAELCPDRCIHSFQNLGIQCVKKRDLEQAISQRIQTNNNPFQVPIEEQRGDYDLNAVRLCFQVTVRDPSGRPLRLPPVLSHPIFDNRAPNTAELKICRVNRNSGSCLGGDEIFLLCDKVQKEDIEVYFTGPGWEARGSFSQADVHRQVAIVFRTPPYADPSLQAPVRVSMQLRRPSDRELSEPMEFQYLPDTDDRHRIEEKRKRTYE
Chain of RELA (p65) subunit of heterodimer;p50 subunit (P19838 7-356, chain 2 of 2): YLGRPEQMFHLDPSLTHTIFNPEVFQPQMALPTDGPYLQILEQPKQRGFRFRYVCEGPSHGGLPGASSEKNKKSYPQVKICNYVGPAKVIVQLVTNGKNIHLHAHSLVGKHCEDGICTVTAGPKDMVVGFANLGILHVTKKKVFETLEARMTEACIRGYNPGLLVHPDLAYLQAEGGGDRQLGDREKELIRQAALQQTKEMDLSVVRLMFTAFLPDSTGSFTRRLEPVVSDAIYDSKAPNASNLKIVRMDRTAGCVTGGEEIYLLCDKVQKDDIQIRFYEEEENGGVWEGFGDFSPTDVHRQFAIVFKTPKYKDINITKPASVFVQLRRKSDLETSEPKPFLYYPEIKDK
AAAGAAGTCCT gave a binding signal of -0.815 z-score. GAGTTCTCCCC showed a binding signal of 1.01 z-score. CGGATTGCCCC was tested, and the binding signal was 1.35 z-score. CAAGGAGCCCC was tested, and the binding signal was -0.1 z-score. With GAAGACACCCC the binding signal was -0.324 z-score. Sequence GGGTGTGTCCC has a binding signal of 0.647 z-score. With CGGGGCATCCT the binding signal was 0.0241 z-score. AGAAGTCTCCT was tested, and the binding signal was -0.94 z-score. In the case of AGGTACATCCT, the binding signal is reported as -0.495 z-score. For GAATTGTCCCC, the binding signal was 1.38 z-score. In the case of CAAAACACCCC, the binding signal is reported as 0.534 z-score. For AAGGTATTCCT, the binding signal was -0.477 z-score. AAATGCCCCCC showed a binding signal of 1.43 z-score. CAAAGGCTCCT showed a binding signal of -1.16 z-score. In the case of AAAGTTACCCT, the binding signal is reported as 0.371 z-score. Sequence CAATGACTCCT has a binding signal of -1.08 z-score. CAGAAGGCCCC was tested, and the binding signal was -0.114 z-score. For CAGAGATTCCT, the binding signal was -0.806 z-score. In the case of AAAGTGCCCCC, the binding signal is reported as 0.793 z-score. Work on AAGGGGCTCCT yielded a binding signal of 0.032 z-score. GGGATAGTCCC was tested, and the binding signal was 1.82 z-score. In the case of CGGGTATCCCC, the binding signal is reported as 1.84 z-score. AAGGTCCCCCC gave a binding signal of 1.52 z-score. For CGATGTGTCCC, the binding signal was 0.0812 z-score. AGAGGCGTCCC was tested, and the binding signal was -0.193 z-score. Work on GAAGAGCCCCT yielded a binding signal of 0.604 z-score. For AGGGTGGTCCC, the binding signal was 0.249 z-score. For CGAAGCTTCCC, the binding signal was -0.322 z-score. GAGAATGTCCT was tested, and the binding signal was -0.682 z-score. AGGAATGCCCT gave a binding signal of -0.147 z-score. Work on GGAGATATCCT yielded a binding signal of -0.874 z-score. In the case of GAAGGTGCCCT, the binding signal is reported as -0.722 z-score. With CGGTTCATCCT the binding signal was -0.88 z-score. AGAGGTCTCCC was tested, and the binding signal was -0.391 z-score. AGATGTTCCCT gave a binding signal of 0.235 z-score. With AGAGATGCCCT the binding signal was -0.706 z-score. Sequence AAGATTCTCCT has a binding signal of -0.803 z-score. Sequence CGGGATGCCCC has a binding signal of 1.51 z-score. In the case of GAATAGGTCCT, the binding signal is reported as -1.08 z-score.

Each sequence was assayed against RELA (p65) subunit of heterodimer;p52 subunit (Homo sapiens;Homo sapiens, UniProt Q04206;Q00653 1-307;4-332) in the same assay as above. Conditions: dsDNA, one strand shown.
Sequence AAAGAAGTCCT has a binding signal of -0.873 z-score. GAGTTCTCCCC was tested, and the binding signal was 1.01 z-score. In the case of CGGATTGCCCC, the binding signal is reported as 0.991 z-score. Sequence CAAGGAGCCCC has a binding signal of -0.176 z-score. In the case of GAAGACACCCC, the binding signal is reported as -0.316 z-score. Work on GGGTGTGTCCC yielded a binding signal of 1.02 z-score. In the case of CGGGGCATCCT, the binding signal is reported as 0.306 z-score. Sequence AGAAGTCTCCT has a binding signal of -0.879 z-score. AGGTACATCCT showed a binding signal of -0.249 z-score. Sequence GAATTGTCCCC has a binding signal of 1.18 z-score. In the case of CAAAACACCCC, the binding signal is reported as 0.701 z-score. AAGGTATTCCT was tested, and the binding signal was -0.138 z-score. AAATGCCCCCC was tested, and the binding signal was 1.32 z-score. Sequence CAAAGGCTCCT has a binding signal of -1.16 z-score. Sequence AAAGTTACCCT has a binding signal of 0.376 z-score. CAATGACTCCT showed a binding signal of -1.05 z-score. For CAGAAGGCCCC, the binding signal was -0.223 z-score. Work on CAGAGATTCCT yielded a binding signal of -0.992 z-score. Sequence AAAGTGCCCCC has a binding signal of 0.904 z-score. In the case of AAGGGGCTCCT, the binding signal is reported as 0.753 z-score. Work on GGGATAGTCCC yielded a binding signal of 2.15 z-score. CGGGTATCCCC was tested, and the binding signal was 2.01 z-score. In the case of AAGGTCCCCCC, the binding signal is reported as 1.1 z-score. With CGATGTGTCCC the binding signal was 0.0701 z-score. Work on AGAGGCGTCCC yielded a binding signal of -0.01 z-score. For GAAGAGCCCCT, the binding signal was 0.773 z-score. AGGGTGGTCCC was tested, and the binding signal was 0.357 z-score. CGAAGCTTCCC gave a binding signal of -0.568 z-score. GAGAATGTCCT gave a binding signal of -0.739 z-score. AGGAATGCCCT showed a binding signal of -0.196 z-score. GGAGATATCCT gave a binding signal of -0.798 z-score. In the case of GAAGGTGCCCT, the binding signal is reported as -0.698 z-score. Sequence CGGTTCATCCT has a binding signal of -0.9 z-score. AGAGGTCTCCC was tested, and the binding signal was -0.315 z-score. In the case of AGATGTTCCCT, the binding signal is reported as -0.0295 z-score. In the case of AGAGATGCCCT, the binding signal is reported as -0.889 z-score. With AAGATTCTCCT the binding signal was -0.991 z-score. For CGGGATGCCCC, the binding signal was 1.6 z-score. Sequence GAATAGGTCCT has a binding signal of -0.8 z-score.

What follows are sequences tested against RELB subunit;p50 subunit (Homo sapiens;Homo sapiens, UniProt Q01201;P19838 120-401;7-356) in the same assay as above. Conditions: dsDNA, one strand shown.
AAAGAAGTCCT showed a binding signal of -0.926 z-score. Sequence GAGTTCTCCCC has a binding signal of 1.23 z-score. Work on CGGATTGCCCC yielded a binding signal of 0.497 z-score. In the case of CAAGGAGCCCC, the binding signal is reported as 0.0779 z-score. GAAGACACCCC showed a binding signal of -0.183 z-score. For GGGTGTGTCCC, the binding signal was 0.42 z-score. CGGGGCATCCT was tested, and the binding signal was 0.179 z-score. For AGAAGTCTCCT, the binding signal was -0.942 z-score. Work on AGGTACATCCT yielded a binding signal of -0.147 z-score. For GAATTGTCCCC, the binding signal was 1.38 z-score. Sequence CAAAACACCCC has a binding signal of 0.488 z-score. With AAGGTATTCCT the binding signal was -0.322 z-score. With AAATGCCCCCC the binding signal was 1.4 z-score. CAAAGGCTCCT showed a binding signal of -1.21 z-score. Work on AAAGTTACCCT yielded a binding signal of 0.557 z-score. With CAATGACTCCT the binding signal was -1.12 z-score. CAGAAGGCCCC gave a binding signal of -0.248 z-score. Sequence CAGAGATTCCT has a binding signal of -1.16 z-score. AAAGTGCCCCC was tested, and the binding signal was 0.839 z-score. AAGGGGCTCCT gave a binding signal of 0.344 z-score. Work on GGGATAGTCCC yielded a binding signal of 1.87 z-score. CGGGTATCCCC showed a binding signal of 0.893 z-score. Work on AAGGTCCCCCC yielded a binding signal of 1.51 z-score. For CGATGTGTCCC, the binding signal was -0.0289 z-score. In the case of AGAGGCGTCCC, the binding signal is reported as 0.139 z-score. In the case of GAAGAGCCCCT, the binding signal is reported as 0.554 z-score. Sequence AGGGTGGTCCC has a binding signal of 0.251 z-score. With CGAAGCTTCCC the binding signal was -0.617 z-score. In the case of GAGAATGTCCT, the binding signal is reported as -1.01 z-score. AGGAATGCCCT gave a binding signal of -0.674 z-score. Sequence GGAGATATCCT has a binding signal of -1.04 z-score. Sequence GAAGGTGCCCT has a binding signal of -0.821 z-score. For CGGTTCATCCT, the binding signal was -0.96 z-score. For AGAGGTCTCCC, the binding signal was -0.0782 z-score. With AGATGTTCCCT the binding signal was 0.0779 z-score. AGAGATGCCCT gave a binding signal of -1.04 z-score. AAGATTCTCCT gave a binding signal of -0.921 z-score. With CGGGATGCCCC the binding signal was 1.24 z-score. In the case of GAATAGGTCCT, the binding signal is reported as -0.766 z-score.
